The values that follow come from PubChem BioAssay (NCI).

This is part of a sample that, as a whole, favours compounds with a hit. Of some 83,000 tested, about 20% had one in any assay.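 Method: cells in 96-well plates; compound added at one concentration; 48 h incubation; percent growth measured; values under 10 scored active.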 Unmarked numbers belong to inactive results. The source made the active and inactive calls.

Among the test systems are RPMI-8226 leukemia; OVCAR-8 ovarian; OVCAR-5 ovarian; OVCAR-4 ovarian; SK-OV-3 ovarian; IGROV1 ovarian; OVCAR-3 ovarian; HS 578T breast; NCI/ADR-RES ovarian.
Common to all, as to experiment: NCI-60 one-dose screen, 48 h (100 = growth as untreated, 0 = no growth, -100 = all killed)
Common to all, as to settings: 10 µM

On to `Cc1ccc(S(=O)(=O)N2CCc3ccccc3CC2)cc1`, for which the growth in the test on RPMI-8226 leukemia was 42.3%; in the test with OVCAR-8 ovarian, 79.2%; with OVCAR-5 ovarian, 94.3%; in the test with OVCAR-4 ovarian it was 44.8%; with SK-OV-3 ovarian it was 96.3%; in the test on IGROV1 ovarian it was 104%. Besides, the growth was 103% with OVCAR-3 ovarian, 109% in the test on HS 578T breast and 69.8% in the test with NCI/ADR-RES ovarian.
For the compound `COc1cc(-c2nc3cc(Cl)c(Cl)cc3[nH]2)ccc1OCC(=O)NN`, the growth in the test with RPMI-8226 leukemia is 107%; with OVCAR-8 ovarian it was 76.4%; in the test with OVCAR-5 ovarian, 98.1%; with OVCAR-4 ovarian, 85.3%; with SK-OV-3 ovarian, 93.3%; in the test with IGROV1 ovarian, 86.6%. Besides, the growth in the test with OVCAR-3 ovarian is 93%; in the test on HS 578T breast, 95.1%; with NCI/ADR-RES ovarian, 87.8%.
In the case of `COc1cc(/C=C/C(=O)c2cc(-c3ccc(C(F)(F)F)cc3)ccc2O)cc(OC)c1OC`, the growth in the test with RPMI-8226 leukemia is -9.06% (active); in the test with OVCAR-8 ovarian it was 64.1%; in the test on OVCAR-5 ovarian, 99.6%; with OVCAR-4 ovarian it was 64.6%; with SK-OV-3 ovarian, 81.5%; with IGROV1 ovarian it was 75.3%. The growth is 74.1% in the test on OVCAR-3 ovarian, 59.4% with HS 578T breast and 65.9% with NCI/ADR-RES ovarian.
Consider `NC1CCC(Nc2nc(NCc3ccc(-c4cccs4)nc3)c3ncn(C4CCCC4)c3n2)CC1` (configuration not stated), for which the growth is -20.5% (active) in the test on RPMI-8226 leukemia; 12.2% in the test with OVCAR-8 ovarian; 22.6% in the test on OVCAR-5 ovarian; 5.74% (active) in the test with OVCAR-4 ovarian; 8.26% (active) in the test with IGROV1 ovarian; 2.56% (active) with OVCAR-3 ovarian. Also, the growth is 6.97% (active) in the test on HS 578T breast and 38.1% in the test on NCI/ADR-RES ovarian.
Regarding `CCc1c(C)[nH]c(=O)c(C(N)=O)c1C#N`, the growth in the test with RPMI-8226 leukemia is 105%; in the test on OVCAR-8 ovarian, 104%; in the test on OVCAR-5 ovarian, 109%; in the test on OVCAR-4 ovarian, 115%; in the test on SK-OV-3 ovarian it was 100%; with IGROV1 ovarian, 107%. For the same compound, the growth was 116% in the test on OVCAR-3 ovarian, 95.5% in the test on HS 578T breast and 119% in the test on NCI/ADR-RES ovarian.
In the case of `Cc1ccc(NS(=O)(=O)c2ccccc2)c(NS(=O)(=O)c2ccccc2)c1`, the growth was 93.4% in the test with RPMI-8226 leukemia; 105% in the test on OVCAR-8 ovarian; 104% in the test with OVCAR-5 ovarian; 97% with OVCAR-4 ovarian; 102% in the test with SK-OV-3 ovarian; 107% in the test on IGROV1 ovarian. Further, the values for the growth in the test with OVCAR-3 ovarian, in the test on HS 578T breast and in the test on NCI/ADR-RES ovarian were 98%, 91.1% and 94.7%, respectively.
Consider `CC(=O)Nc1ccc2c(c1)C(N1CC3CCC(CC3)C1)c1ccccc1-2` (configuration not stated), for which the growth with RPMI-8226 leukemia was 52.5%; with OVCAR-8 ovarian it was 88.3%; with OVCAR-5 ovarian, 95.8%; in the test with OVCAR-4 ovarian, 65.9%; with IGROV1 ovarian it was 92.9%; with OVCAR-3 ovarian, 100%. In addition, the growth in the test on HS 578T breast is 83.2%; in the test on NCI/ADR-RES ovarian, 88.6%.
As for `O=C(Nc1cccc([N+](=O)[O-])c1)NN1CCCCCC1`, the growth in the test on RPMI-8226 leukemia was 60.5%; in the test with OVCAR-8 ovarian it was 99.2%; in the test with OVCAR-5 ovarian, 105%; in the test on SK-OV-3 ovarian, 114%; in the test on IGROV1 ovarian, 109%; with OVCAR-3 ovarian it was 87.4%. Moreover, the growth in the test with HS 578T breast was 97.2%; with NCI/ADR-RES ovarian it was 91.4%.
As for `COc1cc(OC)cc(N2CCN(C(=O)Nc3nc4cc(F)ccc4nc3OC)CC2)c1`, the growth with RPMI-8226 leukemia was 22.7%; with OVCAR-8 ovarian, 12.7%; in the test with OVCAR-5 ovarian, 49%; in the test on OVCAR-4 ovarian, 44%; in the test with SK-OV-3 ovarian, 14.4%; with IGROV1 ovarian, 17.6%. Also, the growth with OVCAR-3 ovarian was -11.8% (active); in the test on HS 578T breast, 37.6%; with NCI/ADR-RES ovarian, -2.42% (active).
For the compound `COc1cc(Cl)cc(-c2nn(-c3cccc(NC(=O)Nc4cccc(C(F)(F)F)c4)c3)cc2-c2ccncc2)c1`, the growth is -14.2% (active) in the test on RPMI-8226 leukemia; -12.3% (active) in the test with OVCAR-8 ovarian; 34.1% in the test on OVCAR-5 ovarian; 3.28% (active) in the test with OVCAR-4 ovarian; 14.2% in the test with SK-OV-3 ovarian; 28.8% in the test on IGROV1 ovarian. In addition, the growth was -0.412% (active) in the test on OVCAR-3 ovarian, 23.1% in the test with HS 578T breast and 3.58% (active) in the test with NCI/ADR-RES ovarian.
Turning to `Cc1cc(C#Cc2ccccc2)ccc1-n1c(/C=C/c2cc(O)ccc2O)nc2ccccc2c1=O`, the growth in the test with RPMI-8226 leukemia was -18.1% (active); with OVCAR-8 ovarian, 16.3%; in the test on OVCAR-5 ovarian it was -24.5% (active); in the test on OVCAR-4 ovarian it was 19.2%; in the test with SK-OV-3 ovarian, -49.3% (active); in the test on IGROV1 ovarian it was -12.6% (active). The values for the growth in the test on OVCAR-3 ovarian, in the test with HS 578T breast and in the test with NCI/ADR-RES ovarian were -46.2% (active), 31.8% and 6.37% (active), respectively.
`COc1ccccc1S(=O)(=O)Nc1ccc2c(c1)CN(C)C(=O)N2`: the growth in the test with RPMI-8226 leukemia is 4.25% (active); with OVCAR-8 ovarian, 56.2%; in the test on OVCAR-5 ovarian, 74.5%; in the test on OVCAR-4 ovarian, 43.1%; in the test on SK-OV-3 ovarian it was 49.1%; with IGROV1 ovarian it was 24%. Moreover, the growth in the test with OVCAR-3 ovarian was 32.2%; in the test with HS 578T breast it was 33.7%; in the test with NCI/ADR-RES ovarian it was 68.9%.
Take `Cc1cc(C)c2nc(C)c(C)[n+]([O-])c2c1`: the growth in the test with RPMI-8226 leukemia is 90.7%; with OVCAR-8 ovarian it was 94%; in the test on OVCAR-5 ovarian it was 99.6%; with OVCAR-4 ovarian, 107%; in the test with OVCAR-3 ovarian, 110%; in the test on HS 578T breast, 112%. The growth in the test with NCI/ADR-RES ovarian is 104%.
